{"source": "PubChem BioAssay (Tox21)", "note": "Results filed as inconclusive are left out. A number with no mark means an inactive call. The source made the active and inactive calls. The call rests on the fitted dose curve; in most records, active means well fitted activation curve with a large enough effect in the repeat runs; inconclusive means weak or mixed curves; inactive means flat fitted curve, though single readings scatter. On the % scale 0 is the no-effect control and ±100 the full control effect; potency means the concentration at half of the fitted maximal effect."}
{"experiment": "A CellTox Green Cytotoxicity Assay to monitor cytotoxicity in HEK293 cells - 40 hour (AID 1224871); further: nearly all actives have a fitted effect of over 45% in size", "settings": "CellTox Green fluorescence; series mostly up to 76.8 µM; cytotoxicity increase: at the top concentration", "outline": "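Fluorescence from a DNA-binding dye excluded by viable cells was measured repeatedly in the same HEK293 wells (600 cells/well) during continuous compound exposure at 37 C. Each assay gives one read point: 0, 8, 16, 24, 32 or 40 h.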"}
{"smiles": "Cc1cc(C)c(N=Nc2c(O)c(S(=O)(=O)O)cc3cc(S(=O)(=O)O)ccc23)cc1C", "cytotoxicity increase": "18.5% [at 6.97 µM]"}
{"smiles": "c1ccc(CCc2ccccc2)cc1", "Potency": "38.9 µM (active)"}
{"smiles": "COc1cc2c(cc1OC)-c1cc3ccc(OC)c(OC)c3c[n+]1CC2", "cytotoxicity increase": "22.9%"}
{"smiles": "CC1OC1C1CCC2(C)OC2C1", "note": "(configuration not stated)", "cytotoxicity increase": "-0.356%"}
{"smiles": "C=COCC1CCC(COC=C)CC1", "note": "(configuration not stated)", "cytotoxicity increase": "-6.86%"}
{"smiles": "NCCCC[C@H](N[C@@H](CCc1ccccc1)C(=O)O)C(=O)N1CCC[C@H]1C(=O)O", "cytotoxicity increase": "-0.115% [at 35.3 µM]"}
{"smiles": "CNCCO", "cytotoxicity increase": "-1.02%"}
{"smiles": "CCCCS(=O)(=O)N[C@@H](Cc1ccc(OCCCCC2CCNCC2)cc1)C(=O)O", "cytotoxicity increase": "0.837% [at 35.3 µM]"}
{"smiles": "Cc1cccc(C)c1NC(=O)CC12CCCN1CCC2", "cytotoxicity increase": "0.225% [at 35.3 µM]"}
{"smiles": "Cc1nc(C2CCCCC2)c(-c2ccc(S(N)(=O)=O)c(F)c2)o1", "cytotoxicity increase": "-11% [at 35.3 µM]"}
{"smiles": "O=S(=O)(O)c1cccc2c(S(=O)(=O)O)cccc12", "cytotoxicity increase": "25%"}
{"smiles": "COc1ccnc(CS(=O)c2nc3cc(OC(F)F)ccc3[nH]2)c1OC", "note": "(configuration not stated)", "cytotoxicity increase": "-14.9%"}
{"smiles": "C[N+]1(C)[C@@H]2CC(OC(=O)[C@H](CO)c3ccccc3)C[C@H]1[C@@H]1O[C@@H]12", "note": "(some centres not stated)", "cytotoxicity increase": "8.35% [at 35.3 µM]"}
{"smiles": "CC[N+](CC)(CC)CCOc1cccc(OCC[N+](CC)(CC)CC)c1OCC[N+](CC)(CC)CC", "cytotoxicity increase": "-5.39% [at 35.3 µM]"}
{"smiles": "C1CCC2=NCCCN2CC1", "cytotoxicity increase": "-11.7%"}
{"smiles": "CCCCCCCCCC[N+](C)(C)[O-]", "cytotoxicity increase": "-1.27%"}
{"smiles": "CCOc1ccccc1OCC", "cytotoxicity increase": "5.58%"}
{"smiles": "C=C(C)C(=O)OCCOCCOCCOCCOC(=O)C(=C)C", "cytotoxicity increase": "-2.95%"}
{"smiles": "C[N+](C)(CCOc1ccccc1)Cc1cccs1", "cytotoxicity increase": "-16.8% [at 35.3 µM]"}
{"smiles": "CCOC(=O)C1=NOC(c2ccccc2)(c2ccccc2)C1", "cytotoxicity increase": "0.0363%"}
{"smiles": "CCCn1cc[n+](C)c1C", "cytotoxicity increase": "-10.3%"}
{"smiles": "O=C(O)c1cn(C2CC2)c2cc(N3CCNCC3)c(F)cc2c1=O", "cytotoxicity increase": "-0.292% [at 35.3 µM]"}
{"smiles": "CCN[C@H]1C[C@H](C)S(=O)(=O)c2sc(S(N)(=O)=O)cc21", "cytotoxicity increase": "-1.99% [at 35.3 µM]"}
{"smiles": "Nc1ccn([C@@H]2O[C@H](CO)[C@@H](O)C2(F)F)c(=O)n1", "cytotoxicity increase": "-0.183% [at 35.3 µM]"}
{"smiles": "O=C1CCCCCCCCCCCCCCO1", "cytotoxicity increase": "14%"}
{"smiles": "CC(=O)O[C@@]12CO[C@@H]1C[C@H](O)[C@@]1(C)C(=O)[C@H](O)C3=C(C)[C@@H](OC(=O)[C@H](O)[C@@H](NC(=O)OC(C)(C)C)c4ccccc4)C[C@@](O)([C@@H](OC(=O)c4ccccc4)[C@H]21)C3(C)C", "cytotoxicity increase": "-0.816% [at 35.3 µM]"}
{"smiles": "CC(=O)c1ccc2ccccc2c1", "cytotoxicity increase": "-0.101%"}
{"smiles": "Cc1ccc(C(=O)c2ccc(CC(=O)O)n2C)cc1", "cytotoxicity increase": "-2.02% [at 35.3 µM]"}
{"smiles": "COC(=O)C1=C(C)NC(C)=C(C(=O)OC(C)C)C1c1cccc2nonc12", "note": "(configuration not stated)", "cytotoxicity increase": "-9.72% [at 35.3 µM]"}
{"smiles": "COC(=O)Nc1ccc(Cl)c(Cl)c1", "cytotoxicity increase": "-17%"}
{"smiles": "CC1=C(C/C=C(\\C)CCC[C@H](C)CCC[C@H](C)CCCC(C)C)C(=O)c2ccccc2C1=O", "cytotoxicity increase": "-10.3% [at 35.3 µM]"}
{"smiles": "Cc1c(N)c(=O)n(-c2ccccc2)n1C", "cytotoxicity increase": "1.54% [at 35.3 µM]"}
